# HepG2 viability: HepG2 cytotoxicity, counter-screen for TGF-b inhibitors | HepG2 CAGA-GFP viability, ATP luminescence, 18 h | Potency, µM (series often up to 46.1 µM), most hits filed as cytotoxic | AID 588856 | 410,000 tested, 0.76% active
#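 HepG2 CAGA-GFP cells (1000/well, DMEM with 1% FBS) received compound, then TGF-beta at 500 pg/mL final, and were incubated 18 hours at 37 degrees C. Viability was read by CellTiter-Glo luminescence. Media-only wells were set as complete cell-killing and DMSO as no toxicity.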
# S2 tox: reduces viability in counter-screen for ATXN expression inhibitors | S2 cells (HEK-293 line with an ATXN2-luciferase reporter) viability, CellTiter-Fluor protease fluorescence, 24 h | Potency, µM (highest dose often 56.7 µM), most hits filed as cytotoxic | 400,000 tested, 0.49% active; also: nearly all actives have a fitted effect of over 40% in size
# TGFb inhibitor: TGF-b pathway inhibition | 410,000 tested, 1.2% active | Potency, µM (highest dose often 46.1 µM), most hits filed as inhibitors | HepG2 CAGA-GFP TGF-b/SMAD3 reporter, GFP fluorescence, 18 h; TGF-beta stimulated, 500 pg/mL final | AID 588855; also: nearly all actives have a fitted effect of over 65% in size
#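 Using HEPG2 CAGA-GFP reporter cells at 1000 cells/well, we pinned test compounds, stimulated with recombinant TGF-beta (500 pg/mL final) and measured total well GFP after 18 h.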
# Nrf2 inh: blocks Nrf2 signaling; A549 ARE-Fluc reporter, luciferase luminescence, 18-24 h; Potency, µM (top dose mostly 46 µM), hits mostly inhibitors; 360,000 tested, 2.1% active; also: nearly all actives have a fitted effect of over 60% in size
#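 Concentration-response testing used A549 ARE_Fluc cells at 5000 cells/well. Following an 18-24 h compound incubation, viability was read by fluorescence (Ex 405/Em 525) and luciferase output by luminescence.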
# A549 viability: kills or reduces viability of A549 cells in Nrf2 counter-screen | A549 ARE-Fluc cells, CellTiter-Fluor viability, 18-24 h | Potency, µM (series often up to 46 µM), actives largely listed as inhibitors | 390,000 tested, 0.16% active
#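 Cytotoxicity counterscreen: CellTiter-Fluor fluorescence was measured in A549 ARE_Fluc cells after 18-24 h of compound exposure in a concentration series. The subsequent BugLite luminescent read reports ARE-luciferase activity.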
# ATXN2 expr inh: reduces ATXN2 reporter expression in HEK-293 cells; HEK-293 ATXN2-luciferase reporter, luminescence, 24 h; Potency, µM (titrated, usually from 57 µM), hits mostly inhibitors; 360,000 tested, 0.72% active; AID 1745845; also: nearly all actives have a fitted effect of over 55% in size
#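 ATXN2-luciferase reporter cells (luciferase flanked by upstream and downstream ATXN2 gene portions) were treated 24 h at 37 °C with compounds at up to 57 uM. SteadyGlo luminescence gave expression; GF-AFC fluorescence gave viability.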
# Hits are given with their value; – = inactive; ? = inconclusive; · = not tested or not shown; ! = a repeat was not active; [ ] = dose if it differs, or a comment. Only some compounds are listed: those with a hit (about 3.8% of all), similar ones and a draw of the others. Calls follow the shape of the dose curve; as a rule, active = well fitted curve in the direction sought with a large enough effect; inconclusive = small, poorly fitted or top-dose-only effect, or another doubt; inactive = no such curve, though single readings can be large; an effect the other way counts as inactive or inconclusive.
SMILES,HepG2 viability,S2 tox,TGFb inhibitor,Nrf2 inh,A549 viability,ATXN2 expr inh
CCOC(=O)C1CCCN(C(=O)c2ccc3c(c2)N(C)C(=O)/C(=C/c2ccccc2Cl)S3)C1 (stereo unspecified),–,–,?,23µM,–,–
O=c1[nH]c(/C=C/c2ccc(OC(F)F)cc2)nc2c1cnn2-c1ccccc1,–,–,–,16.4µM,–,–[11.3 µM]
COc1ccc(-c2ccc3c(c2)S(=O)(=O)c2cccc(C(=O)N4CCN(C5CCCCC5)CC4)c2C3=O)cc1OC,–,?,–,–,?,–
COc1cc2nccc(Oc3ccc(NC(=O)NC4CC4)c(Cl)c3)c2cc1C(N)=O,·,·,·,·,·,3.4µM
CN(c1ccccc1)P(=O)(N(C)c1ccccc1)N(C)c1ccccc1,–,?,?,16.4µM,?,?
COCCCNC(=O)CSc1c2c(nc3ccc(Cl)cc13)CCCC2,–,–,12.6µM!,?,–,·
Fc1cc(NC(=S)NCc2ccc(CNC(=S)Nc3ccc(Cl)c(F)c3)cc2)ccc1Cl,2.8µM,?,?,?,–,·
Cc1cccc(C(=O)OCC(=O)NCCNC(=O)COC(=O)c2cccc(C)c2C)c1C,–,–,–,–,–,–
O=C(CCn1ccnc1)Nc1cc(Cl)ccc1O,–,–,–,–,–,–
CC(C)(C)c1ccc2c(c1)OC(C(=O)N/N=C\c1ccccn1)CO2 (stereo unspecified),–,–,–,16µM,–,?
COc1cc2cc(CN(CCc3cccc(C)c3)C(=S)NCCCN3CCOCC3)c(=O)[nH]c2cc1OC,–,–,–,–,–,–
CCOc1cccc(N)c1,–,–,–,–,–,–
CCCOc1ccc2c(=O)c(-c3cc(C(=O)OC)oc3C)c(C)oc2c1,–,–,?,16µM,–,–
CC(=O)Nc1ccc(Nc2cc(C)nc3c(-c4ccccc4)cnn23)cc1,–,–,–,?,–,–
CCc1ccc(/C=C2\SC(=S)N(CCC(=O)Nc3cc(C)on3)C2=O)cc1,–,?,–,6.5µM,–,?
CC(C)CC(=O)NC(=S)Nc1nc(-c2cccc3ccccc23)cs1,–,–,?,25.9µM,?,–
CC(C)N(C(=O)COC(=O)c1cccc(N(C)C)c1)c1ccccc1,–,–,–,–,–,–
O=[N+]([O-])c1ccc(/C=[N+](\[O-])[C@@H]2CCCC[C@@H]2/[N+]([O-])=C/c2ccc([N+](=O)[O-])o2)o1,–,·,7.1µM,–,21µM,?
CC(=O)c1ccc(S(=O)(=O)N(C)CC(=O)NCC2CCCCC2)cc1,–,–,–,–,–,–
O=C(COC(=O)c1cc(S(=O)(=O)N2CCOCC2)c(Cl)cc1Cl)NCc1ccco1,–,–,–,–,–,–
COc1ccccc1N1CCN(Cc2nc(-c3ccc(F)cc3)oc2C)CC1,–,?,?,?,–,·
CC(C)NC(=O)N1CCN(S(=O)(=O)c2ccc3c(ccn3C)c2)CC1,–,–,–,·,–,–
C#CCOCCOCCOCCNc1nc(N2CCN(C(=O)CCCCCCCCCCNC(=O)Cn3cc(CCCCCN)nn3)CC2)nc(N2CCN(C(=O)CCCCCCCCCCNC(=O)[C@H](CO)n3cc(CCCCCN)nn3)CC2)n1,–,–,?,–,–,–
O=C(Nc1nc(-c2ccccn2)cs1)c1cccc(S(=O)(=O)N2CCOCC2)c1,–,?,–,3.3µM,?,·
Cc1ccc(-c2nnc3ccccc3c2C(=O)Nc2cccc(C(F)(F)F)c2)cc1,–,·,–,?,–,·
SMILES,HepG2 viability,S2 tox,TGFb inhibitor,Nrf2 inh,A549 viability,ATXN2 expr inh
COc1cccc(N2CCN(CC(=O)c3c(C)[nH]c4ccccc34)CC2)c1,–,–,–,12µM,?,–
CCOC(=O)c1cn(Cc2ccccc2)c(C(=O)OC(C)(C)C)c1O,–,–,–,?,?,–
COc1ccc(NC(=O)c2ccc(-c3csc(C)n3)cc2)cc1,–,–,–,21µM,–,?
C/C(=N/Nc1ccnc2cc(Cl)ccc12)c1ccc(O)cc1,–,?,?,–,–,–
CN1CCc2c(sc3c2C(=O)NC(c2cn(Cc4ccccc4)c4ccccc24)N3)C1 (stereo unspecified),–,–,1.3µM,–,–,?
C[C@@H]1Cc2c(O)c(O)cc(O)c2C(=O)O1,–,–,–,–,–,–
COc1cccc(CN(C)C(=O)c2cc(S(=O)(=O)N3CCN(c4ccccc4)CC3)ccc2Cl)c1,–,–,?,21µM,–,–
C=CCN(c1ccc(F)cc1)S(=O)(=O)c1cc(C(=O)NC2CC2)ccc1Cl,–,–,–,·,·,·
COc1ccc(Cn2c(=O)[nH]c3cc(C(=O)NCc4ccc5c(c4)OCO5)ccc3c2=O)cc1,–,?,–,?,–,–
Clc1ccc(N2CCN(/N=C/c3cccnc3)CC2)cc1,–,–,–,8.2µM,–,?
CCCOc1ccc(CNC(=S)Nc2ccccc2)cc1Cl,–,–,–,?,–,–
Cc1ccc(CNC(=O)c2c(Nc3c(C)cccc3C)sc(C(=O)c3ccccc3)c2N)cc1,–,·,13µM,·,?,?
O=C1C2C(c3ccccc3)CC=CC2C(c2ccc(C(F)(F)F)cc2)N1Cc1ccccc1 (stereo unspecified),–,·,13µM,?,–,·
O=C(CSc1nnc(-c2ccc(F)cc2)o1)N1CCCc2ccccc21,–,?,–,?,–,–
CN1CCN(CCCNC(=O)Cn2c(-c3cccs3)cc3cc(Cl)ccc32)CC1,–,?,?,–,–,?
CNC1=C(N(C(C)=O)c2ccc(Br)cc2)C(=O)c2ccccc2C1=O,2.8µM,·,3.5µM,16µM,?,?
C/C(=N/Nc1ccnc2cc(Cl)ccc12)c1ccc(N)cc1,–,25µM,?,–,–,–
CCC(=O)NC(c1ccc(C)cc1)c1cc(Cl)c2cccnc2c1O (stereo unspecified),–,?,?,?,–,?
COc1ccc(N2C(=O)CC(Sc3ncn[nH]3)C2=O)c(OC)c1 (stereo unspecified),–,·,?,–,–,22µM
CSc1cccc(Nc2cc(C(=O)NCCc3ccc(Cl)cc3)c3ccccc3n2)c1,–,–,10µM,?,?,?
O=C(Nc1ccc(Oc2cccnc2)cc1)C1CCN(Cc2cc(Cl)ccc2O)CC1,–,?,12.6µM,?,–,·
CCC(C)NC(=O)c1sc2nc(C)c(C(=O)Nc3ccc(Cl)cc3)c(-c3ccc(Br)cc3)c2c1N (stereo unspecified),–,–,–,–[9.27 µM],–,–

# Screening results as filed in PubChem.
